Measured values reported in PubChem BioAssay.

Target: Voltage-gated potassium channel subunit beta-2 (Rattus norvegicus) (UniProt P62483)
Experiment: KvBeta enzyme negative modulators, primary screen, biochemical, NADPH fluorescence (AID 622);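 note: slope of raw intensity against log time taken from 70 to 1610 s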
Details: recombinant KvBeta, 4-cyanobenzaldehyde reduction, at 10 µM, hits give high values;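 active = fluorescence slope higher than the sample average by over 3 SD (cut at about -0.22 in these data, passing the limit was not always enough); inactive = the rest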

Chain of Voltage-gated potassium channel subunit beta-2 (Rattus norvegicus) (P62483 whole entry, looked up): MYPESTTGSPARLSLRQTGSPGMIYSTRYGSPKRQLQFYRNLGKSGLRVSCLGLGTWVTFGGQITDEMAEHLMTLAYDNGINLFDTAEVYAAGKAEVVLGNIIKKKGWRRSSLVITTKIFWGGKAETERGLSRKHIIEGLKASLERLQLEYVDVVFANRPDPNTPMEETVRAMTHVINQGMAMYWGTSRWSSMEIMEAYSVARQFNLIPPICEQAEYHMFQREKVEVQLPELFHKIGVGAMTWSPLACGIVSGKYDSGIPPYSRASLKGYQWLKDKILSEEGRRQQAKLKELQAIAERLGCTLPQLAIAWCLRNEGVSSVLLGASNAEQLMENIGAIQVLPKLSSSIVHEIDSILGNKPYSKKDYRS

Fluorescence slope, inactive:
c1nc(NCC2(N3CCOCC3)CCCCC2)c2ccsc2n1 -0.612
CC1CCCN(S(=O)(=O)c2ccc(C(=O)Nc3nnc(-c4ccccc4Cl)o3)cc2)C1 (centres undefined) -0.468
O=C(OCN1C(=O)c2ccccc2C1=O)c1ccc2c(=O)n3c(nc2c1)CCC3 -0.581
Cc1cc(C)n2nc(SCc3nc4ccccc4[nH]3)nc2n1 -0.568
Cc1ccc(S(=O)(=O)NCCSc2nnnn2-c2ccc(C(N)=O)cc2)cc1 -0.564
CC1(C)Cc2c(sc3c2c(=N)n(Cc2ccco2)c(=O)n3Cc2ccccc2)CO1 -0.587
CC1=C(C(=O)NCc2ccccn2)C2(CCC(C)CC2)OC1=O (centres undefined) -0.521
Cc1nnc(SC(=O)N2c3ccccc3Sc3ccccc32)s1 -0.31
Cc1ccnc(NC(=O)C2CCCN(S(=O)(=O)c3cnc[nH]3)C2)c1 (centres undefined) -0.564
